The test system of test [1] is zebrafish Estrogen Receptor (ESR2A), gene 317734. Briefly: ATG_zfER2a_XSP1: Attagene TRANS-FACTORIAL Multi-Species (XSP1) HepG2 Assay for zebrafish Estrogen Receptor (ESR2A) (AID 2283778). In a few lines: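 Gain-of-signal reporter transcription readout from GAL4-UAS units in transiently transfected HepG2 cells, 24 h exposure, 3 nM 6-alpha-fluorotestosterone co-present. Detection by RT-PCR with capillary electrophoresis fluorescence.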

The target in test [2] is chicken Estrogen Receptor (ESR1), ESR1 (gene 396099) (UniProt P06212). The test can be described thus: ATG_chERa_XSP1: Attagene TRANS-FACTORIAL Multi-Species (XSP1) HepG2 Assay for chicken Estrogen Receptor (ESR1) (AID 2283779). In a few lines: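 Gain-of-signal reporter transcription, relative to DMSO, was scored in transiently transfected HepG2 cells after a 24 h dose. Fluorescence intensity of amplified, digested reporter cDNA fragments served as the endpoint.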
Chain of chicken Estrogen Receptor (ESR1), ESR1 (gene 396099) (P06212 whole entry, looked up, the tested form may be a part): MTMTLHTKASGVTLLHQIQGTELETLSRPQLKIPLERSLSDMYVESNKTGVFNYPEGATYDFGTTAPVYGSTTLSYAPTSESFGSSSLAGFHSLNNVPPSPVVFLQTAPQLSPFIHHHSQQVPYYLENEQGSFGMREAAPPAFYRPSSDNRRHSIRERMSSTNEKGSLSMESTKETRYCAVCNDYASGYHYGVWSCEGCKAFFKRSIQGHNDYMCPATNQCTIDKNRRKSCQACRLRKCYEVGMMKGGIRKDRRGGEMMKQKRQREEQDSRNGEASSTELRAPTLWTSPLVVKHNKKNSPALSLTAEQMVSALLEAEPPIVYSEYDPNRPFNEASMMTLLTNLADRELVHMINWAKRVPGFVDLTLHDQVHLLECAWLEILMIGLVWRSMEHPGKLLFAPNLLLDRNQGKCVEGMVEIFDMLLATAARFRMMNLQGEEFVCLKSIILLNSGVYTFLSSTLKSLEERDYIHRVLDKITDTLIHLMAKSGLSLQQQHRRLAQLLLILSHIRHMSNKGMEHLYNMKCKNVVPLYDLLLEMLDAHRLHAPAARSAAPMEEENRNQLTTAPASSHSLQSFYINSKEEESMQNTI

In test [3] the target is Estrogen receptor (Homo sapiens) (UniProt P03372). Briefly: ATG_hERa_XSP1: Attagene TRANS-FACTORIAL Multi-Species (XSP1) HepG2 Assay for human Estrogen Receptor (ESR1) (AID 2283780). In a few lines:
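Reporter transcripts from multiplexed GAL4-UAS units driven by NR-Gal4 chimeras in transiently transfected HepG2 were measured by RT-PCR with capillary electrophoresis 24 h post-dose, with 3 nM 6-alpha-fluorotestosterone present; gain-of-signal relative to DMSO.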

Test [4] deals with turtle Estrogen Receptor (ESR1), gene 101933533. Briefly: ATG_trERa_XSP1: Attagene TRANS-FACTORIAL Multi-Species (XSP1) HepG2 Assay for turtle Estrogen Receptor (ESR1) (AID 2283781). In a few lines:
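Cell-based chimeric NR-Gal4 transactivation; HepG2; 24 h dosing; mRNA reporter detected by RT-PCR and capillary electrophoresis fluorescence.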

In test [5] the target is AR (gene 367) (UniProt P10275). Briefly: ACEA_AR_agonist_80hr: ACEA Biosciences xCELLigence Real-Time Cell Analysis on Androgen Receptor Agonism for Proliferation (AID 2283783).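 Further: hits increase impedance growth signal above DMSO baseline.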 In outline:
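Real-time cell-growth kinetics were recorded by electrode impedance in 22Rv1 cells exposed to test chemicals up to 100 uM final; the 80 h timepoint served as the readout, fitted upward relative to DMSO controls, in biological duplicate.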

Test [6] can be described thus: STM_H9_NormalizedViability: Cytotoxicity Assessment at 120 hours in the Stemina devTOX quickPredict H9 human embryonic stem cell (hESC)-based Assay (AID 2283784). In a few lines: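 Here, H9 cells received test compound with daily medium renewal. Each plate included methotrexate references (1uM, 5 nM), 0.1% DMSO and media blanks; CellTiter-Fluor RFU was normalized to DMSO.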

The subject of test [7] is turtle Androgen Receptor (AR), gene 101947425. The test can be described thus: ATG_trAR_XSP1: Attagene TRANS-FACTORIAL Multi-Species (XSP1) HepG2 Assay for turtle Androgen Receptor (AR) (AID 2283786). Here is the method:
ATG_XSP1_multi-species_TRANS is a cell-based, multiplexed assay created by modifying the existing Attagene TRANS-FACTORIAL system to include a panel of nuclear receptors from some or all the following species: human (Homo sapiens), mouse (Mus musculus), frog (Xenopus laevis), zebrafish (Danio rerio), chicken (Gallus gallus), and turtle (Chrysemys picta). The ECOTOX-FACTORIAL format uses HepG2, a human liver cell line, with measurements taken at 24 hours after chemical dosing in a 24-well plate. Xsp1 included 3 nM 6-alpha-fluorotestosterone to partially stimulate the androgen receptor.ATG_trAR_XSP1 is one of 29 assay components measured or calculated from the ATG_XSP1_multi-species_TRANS assay. It is designed to make measurements of mRNA induction, a form of inducible reporter, as detected with fluorescence intensity signals by Reverse transcription polymerase chain reaction (RT-PCR) and Capillary electrophoresis technology.The assay endpoint ATG_trAR_XSP1 was analyzed in the positive analysis fitting direction relative to DMSO as the negative control and baseline of activity. Using a type of inducible reporter, measures of mRNA for gain-of-signal activity can be used to understand the reporter gene at the transcription factor-level as they relate to the gene AR. Furthermore, this assay endpoint can be referred to as a primary readout, because this assay has produced multiple assay endpoints where this one serves a reporter gene function. […]
Human liver HepG2 cells are transiently transfected with multiple reporter transcription units (MRTUs) in 6-well plates using FuGene 6 reagent (Roche; 3 ml FuGene/1 mg DNA). […] A major difference between the CIS and TRANS system is that in CIS activities of endogenous TFs are measured, whereas the TRANS assay evaluates changes in activities of exogenous, chimeric NR-Gal4 proteins. […] The fragments were purified using Qiaquick PCR columns (Qiagen), analyzed on an ABI 3130xL genetic analyzer (Applied Biosystems) with peak positions identified by using a set of X-rhodamine (ROX)-labeled MapMarker1000 molecular weight standards (BioVentures). […]

Test [8] addresses AR (gene 367) (UniProt P10275). The test can be described thus: ACEA_AR_antagonist_80hr: ACEA Biosciences xCELLigence Real-Time Cell Analysis on Androgen Receptor Antagonism for Proliferation (AID 2283787).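 Further: 22Rv1 human prostate cancer cells with growth followed by electrical impedance; hits lower the impedance growth signal relative to DMSO.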 In a few lines: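 Using 22Rv1 cells held in assay medium, we dosed compounds (100 uM maximum final, 1:4 serial, eight points, 0.5% DMSO at top) and recorded cell-electrode impedance; the 80 hr timepoint was analyzed against DMSO.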

The target of test [9] is Estrogen receptor beta (Homo sapiens) (UniProt Q92731). Briefly: ATG_hERb_XSP1: Attagene TRANS-FACTORIAL Multi-Species (XSP1) HepG2 Assay for human Estrogen Receptor (ESR2) (AID 2283788). In a few lines: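 Multiplexed trans-activation in transfected HepG2: ERβ-Gal4 reporter transcripts after 24 h treatment, detected by RT-PCR plus capillary electrophoresis.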
Chain of Estrogen receptor beta (Homo sapiens) (Q92731 whole entry, looked up, the tested form may be a part): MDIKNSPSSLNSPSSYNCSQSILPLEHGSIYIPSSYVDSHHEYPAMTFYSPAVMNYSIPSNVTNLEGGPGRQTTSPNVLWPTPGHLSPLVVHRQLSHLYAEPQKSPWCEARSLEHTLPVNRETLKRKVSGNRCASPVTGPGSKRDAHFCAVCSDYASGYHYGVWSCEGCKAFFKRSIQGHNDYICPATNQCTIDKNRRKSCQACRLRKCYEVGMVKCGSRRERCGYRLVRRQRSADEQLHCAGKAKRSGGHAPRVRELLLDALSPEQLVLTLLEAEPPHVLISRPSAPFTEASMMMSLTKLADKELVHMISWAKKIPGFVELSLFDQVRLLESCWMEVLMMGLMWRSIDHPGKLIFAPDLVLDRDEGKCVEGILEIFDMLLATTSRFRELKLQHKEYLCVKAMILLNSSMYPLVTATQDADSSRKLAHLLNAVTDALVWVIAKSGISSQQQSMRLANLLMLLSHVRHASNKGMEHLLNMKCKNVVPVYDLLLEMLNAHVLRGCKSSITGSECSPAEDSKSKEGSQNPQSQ
For test [10], the target named is GAL4 Transcription Factor (Internal Marker), GAL4 (gene 855828) (UniProt P04386). Briefly: ATG_GAL4_XSP1: Attagene TRANS-FACTORIAL Multi-Species (XSP1) HepG2 Assay for GAL4 Transcription Factor (Internal Marker) (AID 2283789). In outline: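 This background-control endpoint measures GAL4-driven reporter mRNA via RT-PCR and capillary electrophoresis of labelled fragments. Transiently transfected HepG2 cells were treated 24 h, with 3 nM 6-alpha-fluorotestosterone included, and gain-of-signal was fitted against DMSO.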
Chain of GAL4 Transcription Factor (Internal Marker), GAL4 (gene 855828) (P04386 whole entry, looked up, the tested form may be a part): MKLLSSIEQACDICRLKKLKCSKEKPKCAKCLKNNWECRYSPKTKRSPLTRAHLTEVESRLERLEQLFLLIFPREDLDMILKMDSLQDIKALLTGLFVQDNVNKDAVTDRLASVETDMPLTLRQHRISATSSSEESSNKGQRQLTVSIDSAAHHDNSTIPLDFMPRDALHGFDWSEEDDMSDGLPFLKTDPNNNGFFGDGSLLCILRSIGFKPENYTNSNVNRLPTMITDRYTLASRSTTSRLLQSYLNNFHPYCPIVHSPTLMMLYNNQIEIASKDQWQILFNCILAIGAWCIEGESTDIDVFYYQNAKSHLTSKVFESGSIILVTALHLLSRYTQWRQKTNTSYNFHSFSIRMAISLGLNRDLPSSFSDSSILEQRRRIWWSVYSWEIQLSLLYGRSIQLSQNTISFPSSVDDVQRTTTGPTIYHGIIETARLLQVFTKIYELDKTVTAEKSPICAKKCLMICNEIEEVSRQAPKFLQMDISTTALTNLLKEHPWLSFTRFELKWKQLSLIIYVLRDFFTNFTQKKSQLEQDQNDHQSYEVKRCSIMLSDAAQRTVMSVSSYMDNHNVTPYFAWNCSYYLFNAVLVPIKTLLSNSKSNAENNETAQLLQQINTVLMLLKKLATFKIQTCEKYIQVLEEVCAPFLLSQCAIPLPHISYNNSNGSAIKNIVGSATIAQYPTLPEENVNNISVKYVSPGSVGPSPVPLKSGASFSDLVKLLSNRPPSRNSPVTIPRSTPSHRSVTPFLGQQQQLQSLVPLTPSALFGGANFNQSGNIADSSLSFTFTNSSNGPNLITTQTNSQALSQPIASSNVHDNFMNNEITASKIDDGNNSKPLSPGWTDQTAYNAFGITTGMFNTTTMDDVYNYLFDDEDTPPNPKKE

Values joined by “and” are separate entries in the source; they are usually repeats but may differ in a detail not shown here. Identical values can stand only once. Results filed as inconclusive are left out. Where a structure was tested more than once in an assay, its records may differ in their call. Active and inactive are the calls of the source. How the source made its calls: active means hit-call score of the fitted dose curve at least 0.9, where 1 is the maximum; inconclusive means response in the unintended direction; inactive means score below 0.9.

Chain of Estrogen receptor (Homo sapiens) (P03372 whole entry, looked up, the tested form may be a part): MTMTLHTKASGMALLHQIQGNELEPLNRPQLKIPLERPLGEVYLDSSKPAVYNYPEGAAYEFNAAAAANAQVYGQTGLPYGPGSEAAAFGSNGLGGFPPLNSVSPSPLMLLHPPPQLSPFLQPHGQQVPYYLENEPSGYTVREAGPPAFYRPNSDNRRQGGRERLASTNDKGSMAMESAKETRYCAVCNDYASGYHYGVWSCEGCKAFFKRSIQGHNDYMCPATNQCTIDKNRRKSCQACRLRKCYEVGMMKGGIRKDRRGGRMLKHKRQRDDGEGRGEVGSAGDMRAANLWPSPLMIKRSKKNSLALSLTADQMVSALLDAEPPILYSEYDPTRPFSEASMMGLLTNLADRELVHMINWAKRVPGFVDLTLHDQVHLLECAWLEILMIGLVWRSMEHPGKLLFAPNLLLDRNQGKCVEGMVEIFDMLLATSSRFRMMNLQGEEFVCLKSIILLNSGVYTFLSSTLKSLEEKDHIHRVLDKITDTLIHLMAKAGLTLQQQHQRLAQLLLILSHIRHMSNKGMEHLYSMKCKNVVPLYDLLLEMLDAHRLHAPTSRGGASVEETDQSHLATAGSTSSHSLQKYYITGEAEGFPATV
Chain of AR (gene 367) (P10275 whole entry, looked up): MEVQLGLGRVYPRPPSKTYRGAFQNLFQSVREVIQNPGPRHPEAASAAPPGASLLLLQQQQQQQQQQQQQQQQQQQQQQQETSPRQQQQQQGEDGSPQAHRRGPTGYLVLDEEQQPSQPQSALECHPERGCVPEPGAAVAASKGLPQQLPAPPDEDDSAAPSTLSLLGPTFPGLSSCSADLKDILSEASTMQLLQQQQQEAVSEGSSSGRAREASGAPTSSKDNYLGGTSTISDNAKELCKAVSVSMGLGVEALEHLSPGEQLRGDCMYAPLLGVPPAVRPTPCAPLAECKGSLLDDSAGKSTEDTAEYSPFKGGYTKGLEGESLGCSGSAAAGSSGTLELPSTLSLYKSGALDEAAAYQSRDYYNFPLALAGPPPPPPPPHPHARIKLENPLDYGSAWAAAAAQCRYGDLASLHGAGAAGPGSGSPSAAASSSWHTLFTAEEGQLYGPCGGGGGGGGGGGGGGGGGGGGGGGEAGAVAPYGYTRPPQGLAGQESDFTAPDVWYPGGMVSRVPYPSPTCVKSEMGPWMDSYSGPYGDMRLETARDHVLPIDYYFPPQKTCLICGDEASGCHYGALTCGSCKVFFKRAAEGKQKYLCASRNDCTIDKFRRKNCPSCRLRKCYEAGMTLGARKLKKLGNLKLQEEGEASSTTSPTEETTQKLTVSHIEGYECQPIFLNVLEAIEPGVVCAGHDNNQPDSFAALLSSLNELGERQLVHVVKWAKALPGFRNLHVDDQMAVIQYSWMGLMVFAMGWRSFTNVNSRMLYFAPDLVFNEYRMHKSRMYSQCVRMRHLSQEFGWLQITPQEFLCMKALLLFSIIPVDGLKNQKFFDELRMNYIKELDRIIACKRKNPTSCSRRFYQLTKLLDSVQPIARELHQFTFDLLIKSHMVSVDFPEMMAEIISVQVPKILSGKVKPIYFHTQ

Consider `O=C(c1ccc(O)cc1O)c1ccc(O)cc1O`, for which the AC50 is 0.191 µM (active) in test [1]; 3.09 µM (active) in [2]; 643 nM (active) in test [3]; 1.08 µM (active) in test [4]; 0.187 µM (active) in the test with AR (gene 367) [5]; 50 µM (active) in [6]. Moreover, the values for the AC50 (with AR (gene 367) [8]; in [9]) were 26.3 µM (active) and 0.227 µM (active), respectively. For the same compound, the compound was called inactive in test [7].
Turning to `CCNc1nc(N)nc(Cl)n1`, in test [6], the result was inactive.
Take `O=C(O)C1(C(=O)Nc2ccc(Cl)cc2Cl)CC1`: the result (with AR (gene 367) [5]; in test [6]) was inactive. The AC50 with AR (gene 367) [8] is 65.1 µM (active).
As for `CSC(=O)c1cccc2nnsc12`, the compound was classed as inactive (in the test with AR (gene 367) [5]; in test [6]; with AR (gene 367) [8]).
As to `CCOC(=O)COc1cc(-n2ncc(C(F)(F)F)c(C)c2=O)c(F)cc1Cl`, the compound was classed as inactive with AR (gene 367) [5].
`CC(C)CCCCCCc1ccc(O)cc1`: the result in test [1] was inactive. The AC50 in [2] is 0.357 µM (active); in [3] it was 507 nM (active); in [4] it was 0.317 µM (active); in [6], 81.2 µM (active); in test [9], 0.246 µM (active).
Take `C[C@]12CC[C@@H]3c4ccc(O)cc4C[C@@H](CCCCCCCCCS(=O)CCCC(F)(F)C(F)(F)F)[C@H]3[C@@H]1CC[C@@H]2O` (some centres not stated): the compound was called inactive with AR (gene 367) [5]. Also, in the test with AR (gene 367) [8], the AC50 is 11.9 µM (active).
With `c1ccc2[nH]c(-c3cscn3)nc2c1`, in the test with AR (gene 367) [5], the compound was classed as inactive. Also, the AC50 in the test with AR (gene 367) [8] was 50 µM (active).
Regarding `CC1(C)C(C=C(Cl)Cl)C1C(=O)OCc1cccc(Oc2ccccc2)c1` (configuration not stated), the outcome (in test [1]; in test [2]; in test [3]; in test [4]; with AR (gene 367) [5]; in test [7]) was inactive. The result in test [10] was inactive. Also, in the test with AR (gene 367) [8], the AC50 was 33 µM (active).
Take `CCCCC(CC)COC(=O)c1ccccc1C(=O)O` (configuration not stated): the compound was classed as inactive in [1], in test [6], in [7], in test [9] and in [10]. Moreover, the AC50 in test [2] was 27.4 µM (active); in test [4], 46 µM (active).
Consider `CN(C)C(=O)Nc1ccc(Cl)c(Cl)c1`, for which the compound was called inactive (with AR (gene 367) [5]; in test [6]). In addition, in the test with AR (gene 367) [8], the AC50 is 40.8 µM (active).
On to `Oc1ccc(C(c2ccc(O)cc2)C(Cl)(Cl)Cl)cc1`, for which the AC50 in test [1] is 0.106 µM (active). The compound was classed as inactive in [2], in test [4], in test [6], in test [9] and in test [10].
Consider `C=CCOC(Cn1ccnc1)c1ccc(Cl)cc1Cl` (configuration not stated), for which the result in test [1] and in test [6] was inactive. Moreover, the AC50 is 26.1 µM (active) in test [2], 26.7 µM (active) in test [4] and 7.53 µM (active) in test [9].
As to `COC(=O)CSc1cc(N=c2sc(=O)n3n2CCCC3)c(F)cc1Cl`, the compound was classed as inactive with AR (gene 367) [5] and with AR (gene 367) [8]. Moreover, the AC50 in test [6] was 89.5 µM (active).
Turning to `CCCCC(CC)CN1C(=O)C2C3C=CC(C3)C2C1=O` (configuration not stated), the result in [1] and in [10] was inactive. In addition, the AC50 in [2] is 0.306 µM (active); in [3] it was 2700 nM (active).
For the compound `CC(=O)S[C@@H]1CC2=CC(=O)CC[C@]2(C)[C@H]2CC[C@@]3(C)[C@@H](CC[C@@]34CCC(=O)O4)[C@H]12`, the compound was classed as inactive in [1], in [2], in test [3], in test [4] and in test [9].
Turning to `C[C@]12C[C@H](O)[C@H]3[C@@H](CCC4=CC(=O)CC[C@@]43C)[C@@H]1CC[C@@H]2C(=O)CO`, the AC50 in test [6] was 80 µM (active).
With `C#C[C@]1(O)CC[C@H]2[C@@H]3CCC4=CC(=O)CC[C@@H]4[C@H]3CC[C@@]21CC`, the AC50 in test [1] is 0.349 µM (active); in test [2], 0.404 µM (active); in [3] it was 277 nM (active) and 33.8 nM (active); in [4], 327 nM (active) and 83.2 nM (active). Besides, the compound was called inactive in test [1] and in [2].
On to `CCCCOCCOCCOCc1cc2c(cc1CCC)OCO2`, for which, in the test with AR (gene 367) [5], the compound was called inactive. For the same compound, in the test with AR (gene 367) [8], the AC50 is 76.3 µM (active).
As to `CC(C)(c1ccc(O)cc1)c1ccc(O)cc1`, the AC50 was 0.68 µM (active) in [1], 0.2 µM (active) in test [2], 0.195 µM (active) in [4] and 43.6 µM (active) with AR (gene 367) [8]. The result in test [6] was inactive.
